Test results published in PubChem BioAssay (EPA / NIEHS).
Values joined by “and” are separate entries in the source; they are usually repeats but may differ in a detail not shown here. Equal values may be shown once. Results filed as inconclusive are left out. Active and inactive are the calls of the source. Rule for the calls, unless noted: active = hit-call score of the fitted dose curve at least 0.9, where 1 is the maximum; inactive = score below 0.9.

What was measured:
[1] = CCTE_Mundy_HCI_Cortical_NOG_NeuronCount: CCTE's Neurite Outgrowth Assay in rat cortical cells for Neuron Count, Mundy Lab (AID 2284236; active = hit-call score of the fitted dose curve at least 0.9, where 1 is the maximum;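 note: neurons counted by imaging betaIII-tubulin and Hoechst stained cortical cells; cells exposed to compound for about 48 hours before fixation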)
In short: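 Read-out: neuron number by high-content imaging of betaIII-tubulin (Alexa Fluor-488) and Hoechst-labelled rat primary cortical cells.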

[2] = CCTE_Mundy_HCI_Cortical_NOG_BPCount: CCTE's Neurite Outgrowth Assay in rat cortical cells for Branch Point Count, Mundy Lab (AID 2284237);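 for AC50: branch points counted about two days after chemical exposure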
In short: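 Measured 50.33 h after dosing, this morphology endpoint uses rat primary cortical cultures labelled for betaIII-tubulin. Branch points are quantified by high-content imaging, with DMSO as negative control and baseline.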

[3] = CCTE_Mundy_HCI_hNP1_Casp3_7: CCTE's Caspase-Glo 3/7 Assay in human neuroprogenitor cells for Apoptosis, Mundy Lab (AID 2284240)
In short: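 Apoptosis is scored by activated caspase-3/7 luminescence in WA09-derived neural progenitor cells, measured 26.5 h after chemical dosing. Values represent gain of signal relative to DMSO vehicle.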

[4] = CCTE_Mundy_HCI_hNP1_CellTiter: CCTE's Cell Titer-Glo 2 Assay in human neuroprogenitor cells for Viability, Mundy Lab (AID 2284241; active = hit-call score of the fitted dose curve at least 0.9, where 1 is the maximum;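 for AC50: a hit is a drop in ATP luminescence versus DMSO meaning reduced viability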)
In short: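 Human neural progenitor cells (hNP1, WA09-derived) were plated on poly-L-ornithine/laminin and grown 40 to 44 hours at 37 °C, 5% CO2 before chemical addition. Twenty-four hours later, ATP was measured by CellTiter-Glo luminescence; loss of signal versus DMSO indicates reduced viability.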

[5] = CCTE_Mundy_HCI_Cortical_Synap_Neur_Matur_NeuronCount: CCTE's Synaptogenesis and Neurite Maturation Assay in rat cortical cells for Neuron Count, Mundy Lab (AID 2284242; active = hit-call score of the fitted dose curve at least 0.9, where 1 is the maximum;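 for AC50: neuron number from Hoechst nuclei and MAP2 staining by high-content imaging; hits reduce neuron count versus DMSO baseline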)
In short: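 Cortical cells from rat are plated, treated with AraC at DIV 5, and exposed to test chemicals with a media change at DIV 7. At DIV 12 they are fixed and immunostained (MAP2, synaptophysin), and imaged neuron counts are compared against DMSO controls.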

[6] = BSK_BT_PBMCCytotoxicity: PBMC Cytotoxicity Assessment in the BioMAP Diversity Plus: BT Assay (AID 2284225); conditions: primary human B cells with PBMC;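 note: PBMC viability measured by Alamar Blue dye reduction fluorescence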
In short: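 Viability by Alamar Blue reduction (6 h, ex/em 546/580 nm) after 90 h culture of SEB/TSST-1-activated PBMC (20 ng/mL each) given compound 1 h before activation. DMSO served as baseline for curve fitting.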

[7] = read-out: Interleukin 6 (IL6), IL6 (gene 3569); assay: BSK_BT_xIL6: BioMAP Diversity Plus: BT Assay for Interleukin 6 (IL6) Biomarker Activity (AID 2284228); conditions: primary human B cells with PBMC
In short: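 Chemical added to human B cell/PBMC co-culture → 24 h → supernatant IL-6 by Luminex xMAP → fit vs DMSO baseline, upward direction.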

[8] = read-out: Tumor necrosis factor (Homo sapiens) (UniProt P01375); assay: BSK_BT_xTNFa: BioMAP Diversity Plus: BT Assay for Tumor necrosis factor alpha (TNF-alpha) Biomarker Activity (AID 2284230); conditions: primary human B cells with PBMC
In short: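 Compounds were added to a B cell plus PBMC co-culture, and after 24 h secreted TNF-alpha was quantified with Luminex xMAP technology, with responses fitted upward from the DMSO control.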

[9] = read-out: Vascular cell adhesion molecule 1 (VCAM1), VCAM1 (gene 7412); assay: BSK_MyoF_VCAM1: BioMAP Diversity Plus: MyoF Assay for Vascular cell adhesion molecule 1 (VCAM1) Biomarker Activity (AID 2284231); conditions: primary human lung fibroblasts
In short: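 Steps: fibroblasts from human lung exposed to compound; biomarker quantified by ELISA at 24 h; values analysed for upward change over the DMSO baseline.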

[10] = read-out: Collagen I, COL1A1 (gene 1277); assay: BSK_MyoF_CollagenI: BioMAP Diversity Plus: MyoF Assay for Collagen I Biomarker Activity (AID 2284238); conditions: primary human lung fibroblasts
In short: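 Multiplexed primary human lung fibroblast system; Collagen I measured by ELISA at 24 h post-dose. Increases are referenced to DMSO.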

[11] = read-out: Interleukin 17F (IL17F), IL17F (gene 112744); assay: BSK_BT_xIL17F: BioMAP Diversity Plus: BT Assay for Interleukin 17F (IL17F) Biomarker Activity (AID 2284243); conditions: primary human B cells with PBMC
In short: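 Measures secreted IL-17F from a human B cell plus PBMC co-culture at 24 h post-dose by Luminex xMAP, with DMSO defining baseline activity.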

[12] = read-out: Actin alpha 1 (ACTA1), ACTA1 (gene 58); assay: BSK_MyoF_ACTA1: BioMAP Diversity Plus: MyoF Assay for Actin alpha 1 (ACTA1) Biomarker Activity (AID 2284244); conditions: primary human lung fibroblasts
In short: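 Cells were exposed to chemical for 24 h before a-SMA levels were quantified by ELISA in human lung fibroblasts. Increases were fitted against DMSO as negative control; parallel SRB staining (0.1% after 10% TCA fixation, 560 nm) assessed cytotoxicity.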

[13] = read-out: Interleukin 2 (IL2), IL2 (gene 3558); assay: BSK_BT_xIL2: BioMAP Diversity Plus: BT Assay for Interleukin 2 (IL2) Biomarker Activity (AID 2284245); conditions: primary human B cells with PBMC
In short: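 The BT system combines human B cells with peripheral blood mononuclear cells. Twenty-four hours after chemical dosing, secreted IL-2 was measured with xMAP bead technology, and responses were analyzed as increases over DMSO controls.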

[14] = read-out: Basic fibroblast growth factor (bFGF), FGF2 (gene 2247); assay: BSK_MyoF_bFGF: BioMAP Diversity Plus: MyoF Assay for Basic fibroblast growth factor (bFGF) Biomarker Activity (AID 2284246); conditions: primary human lung fibroblasts
In short: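 Chemicals are added to human lung fibroblast cultures and incubated 24 h. bFGF is then measured by ELISA, while parallel cultures receive SRB staining for total protein as a cytotoxicity check. Data are fitted upward against DMSO.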

[15] = read-out: Collagen IV, COL4A1 (gene 1282); assay: BSK_MyoF_CollagenIV: BioMAP Diversity Plus: MyoF Assay for Collagen IV Biomarker Activity (AID 2284247); conditions: primary human lung fibroblasts
In short: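 Human lung fibroblast system, 24 h chemical exposure. Endpoint: Collagen IV by ELISA, upward fit vs DMSO.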

[16] = read-out: Monokine induced gamma interferon (MIG), CXCL9 (gene 4283); assay: BSK_KF3CT_MIG: BioMAP Diversity Plus: KF3CT Assay for Monokine induced gamma interferon (MIG) Biomarker Activity (AID 2284248); conditions: primary human keratinocytes with fibroblasts
In short: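 The assay uses a co-culture of human keratinocytes and foreskin fibroblasts. Measurement occurs 24 hours after dosing, with MIG detected by ELISA and the DMSO control as baseline.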

[17] = TAMU_PeakParms_SingleDonor1434_QT: Texas A&M University (TAMU) 1.5-hr Human Induced Pluripotent Stem Cell (iPSC)-derived Cardiomyocytes Calcium (Ca+2) Flux Assay for Cardiotoxicity: QT (decay-rise ratio) (AID 2284235; active = hit-call score of the fitted dose curve at least 0.9, where 1 is the maximum)
In short: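 Decay/rise ratio of calcium-flux fluorescence scored after 90 min exposure (37C) of donor 1434 iPSC cardiomyocytes to 0.2–100 uM (0.5% DMSO). Beat-cessation and severe-notch points removed; POD is EC05, a 5% rise over DMSO.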

[18] = TAMU_HCS_1.5hr_SingleDonor1434_Cytotoxicity: Cytotoxicity Assessment using High-content Screening (HCS) Fluorescent Imaging for the Texas A&M University (TAMU) 1.5-hr Human Induced Pluripotent Stem Cell (iPSC)-derived Cardiotoxicity Assay (AID 2284234; active = hit-call score of the fitted dose curve at least 0.9, where 1 is the maximum)
In short: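 Nuclear counts from Hoechst 33342 imaging define cytotoxicity here, with EC10 (10% cell-count loss relative to DMSO) as point of departure. iPSC cardiomyocytes received 0.2-100 uM test chemical in 0.5% DMSO for 1.5 h at 37 C.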

[19] = UKN4_HCS_LUHMES_cell_viability: Viability Assessment in the University of Konstanz (UKN) Leist Lab Neurite Outgrowth Assay in human LUHMES cells (UKN4) (AID 2284232)
In short: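 Cells switched to differentiation medium at day 0, replated on day 2 in medium lacking cAMP and GDNF, and compound-treated once attached. Live staining began 23.5 h later, imaging followed at 24 h.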

[20] = UKN2_HCS_IMR90_cell_viability: Viability Assessment in the University of Konstanz (UKN) Leist Lab Neural Crest Cell Migration Assay in human induced IMR90 Pluripotent Stem Cells (UKN2) (AID 2284233);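 note: cells exposed to compound for 24 h after a 24 h migration phase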
In short: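 After calcein-AM/Hoechst staining, viability is quantified by high-content fluorescence imaging, relative to DMSO, in iPSC (IMR90)-derived neural crest cells. Exposure lasts 24 h, starting after a 24 h migration period on PLO/laminin/fibronectin coating.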

Measured: AC50

Chain of Tumor necrosis factor (Homo sapiens) (P01375 whole entry, looked up): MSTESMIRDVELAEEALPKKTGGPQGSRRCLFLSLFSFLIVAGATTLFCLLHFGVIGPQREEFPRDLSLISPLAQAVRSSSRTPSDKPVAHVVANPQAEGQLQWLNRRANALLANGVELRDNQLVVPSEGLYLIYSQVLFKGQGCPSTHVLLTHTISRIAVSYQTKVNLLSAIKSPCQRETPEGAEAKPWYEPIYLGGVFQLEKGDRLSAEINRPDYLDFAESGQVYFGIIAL

C[C@]12C=CC(=O)C=C1CC[C@H]1[C@@H]3C[C@@H](O)[C@](O)(C(=O)CO)[C@@]3(C)C[C@H](O)[C@@]12F
active: [1] 23.6 µM | [2] 20.1 µM | [3] 23 µM | [4] 25.6 µM | [5] 3.75 µM

Cc1cccc(O)c1C
inactive: [6] | [7] | [8] | [9] | [10] | [11] | [12] | [13] | [14] | [15]

FC(F)(F)C(F)(F)C(F)(F)C(F)(F)C(F)(F)C(F)(F)I
inactive: [6] | [7] | [8] | [3] | [4] | [11] | [13] | [14] | [16]
active: [9] 25.3 µM and 40.7 µM | [10] 33.1 µM and 39.4 µM | [12] 17.8 µM and 30 µM | [15] 51.3 µM and 47.7 µM

C[Si](C)(C)C(F)(F)C(F)(F)C(F)(F)F
inactive: [6] | [7] | [8] | [9] | [10] | [11] | [12] | [13] | [14] | [15] | [16]

COc1cc2c(c(OC)c1OC)-c1ccc(OC)c(=O)cc1[C@@H](NC(C)=O)CC2
inactive: [17]
active: [1] 0.0535 µM | [2] 0.00988 µM | [3] 0.0228 µM | [4] 0.0224 µM | [5] 0.0339 µM

NCC(F)(F)C(F)(F)C(F)(F)C(F)(F)F
inactive: [6] | [7] | [8] | [9] | [10] | [11] | [12] | [13] | [14] | [15] | [16]

OC[C@H]1O[C@@](CO)(O[C@H]2O[C@H](CO)[C@@H](O)[C@H](O)[C@H]2O)[C@@H](O)[C@@H]1O
inactive: [18]

CC(C)C(=O)Nc1ccc([N+](=O)[O-])c(C(F)(F)F)c1
inactive: [18] | [17]

FC(F)C(F)(F)COCC1CO1 (stereo not given)
inactive: [6] | [7] | [8] | [9] | [10] | [11] | [12] | [13] | [14] | [15] | [16]

S=P(N1CC1)(N1CC1)N1CC1
active: [11] 20.9 µM
inactive: [6] | [7] | [8] | [9] | [10] | [12] | [13] | [14] | [15]

OC(O)(C(F)C(O)(O)C(F)(F)F)C(F)(F)F
inactive: [6] | [8] | [9] | [10] | [4] | [12] | [14] | [15] | [16]
active: [7] 53.3 µM and 52 µM | [3] 13.4 µM | [11] 46.7 µM and 30 µM | [13] 40.6 µM and 22.3 µM

O=C(Cl)C(F)(F)C(F)(F)C(F)(F)C(=O)Cl
inactive: [6] | [7] | [8] | [9] | [10] | [3] | [4] | [11] | [12] | [13] | [14] | [15] | [16]

c1ccc2c(c1)-c1cccc3c1c-2cc1ccccc13
inactive: [18] | [17]

NC(=O)N1c2ccccc2C=Cc2ccccc21
inactive: [19] | [20] | [1] | [2] | [3] | [4]

Nc1ccn([C@@H]2O[C@H](CO)[C@@H](O)[C@@H]2O)c(=O)n1
inactive: [19] | [20] | [4]
active: [1] 1.58 µM and 2.33 µM | [2] 11.9 µM and 3 µM | [3] 29 nM and 290 nM | [5] 4.39 µM and 3.57 µM

CCN(CC)C(=S)SSC(=S)N(CC)CC
active: [18] 50 µM

NNC(=O)c1ccncc1
inactive: [2] | [3] | [4] | [5]

FC(F)(F)COC(OCC(F)(F)F)OCC(F)(F)F
inactive: [6] | [7] | [8] | [9] | [10] | [11] | [12] | [13] | [14] | [15] | [16]

O=S(=O)(O)CCC(F)(F)C(F)(F)C(F)(F)C(F)(F)C(F)(F)C(F)(F)F
inactive: [6] | [7] | [8] | [9] | [10] | [11] | [12] | [13] | [14] | [15] | [16]

CCCC(CCC)C(=O)O
inactive: [19] | [20] | [17] | [2] | [4] | [5]
active: [3] 1500 µM

c1ccc2cc3ccccc3cc2c1
inactive: [1] | [2] | [3] | [4]

OC(Cn1cncn1)(Cn1cncn1)c1ccc(F)cc1F
inactive: [2] | [3] | [4]

OCc1c[nH]c2ccccc12
inactive: [6] | [8] | [9] | [10] | [11] | [12] | [14] | [15]
active: [7] 3.97 µM | [13] 1.81 µM

FC(F)=C(F)C(F)(F)C(F)(F)C(F)(F)C(F)(F)C(F)(F)C(F)(F)F
inactive: [6] | [7] | [8] | [9] | [10] | [3] | [4] | [11] | [12] | [13] | [14] | [15] | [16]

OCCC(F)(F)C(F)(F)C(F)(F)C(F)(F)F
inactive: [6] | [7] | [8] | [9] | [10] | [11] | [12] | [13] | [14] | [15] | [16]

Cn1cc[nH]c1=S
inactive: [1] | [2] | [3] | [4]
